Laboratory results as given in the supplement of paper PMC3334620.
In all, about 33,000 sequences were measured (“E-score (-0.5 to 0.5)”: median about -0.0059, highest 2% from about 0.26 on). The list comes from a sample in which the highest values are over-represented; it also holds similar and randomly drawn sequences.

Target: T1, Cin5 (UniProt P40917)
T1 sequence: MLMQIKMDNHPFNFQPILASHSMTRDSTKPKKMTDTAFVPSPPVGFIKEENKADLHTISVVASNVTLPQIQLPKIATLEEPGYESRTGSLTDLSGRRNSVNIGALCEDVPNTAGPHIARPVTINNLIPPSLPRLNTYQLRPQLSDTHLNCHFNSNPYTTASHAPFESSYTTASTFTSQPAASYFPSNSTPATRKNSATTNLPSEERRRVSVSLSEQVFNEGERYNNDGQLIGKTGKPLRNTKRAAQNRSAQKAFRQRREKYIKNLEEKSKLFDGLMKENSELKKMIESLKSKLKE
Assay: PBM E-score (8-mer binding enrichment) (E-score (-0.5 to 0.5)); higher = stronger / more preferred TF binding
Details: protein concentration: 100 nM; construct: GST-full length
In short: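 Universal all-10-mer Agilent arrays, fresh or stripped once, were converted to double-stranded form by primer extension. GST-tagged yeast transcription factors from PURExpress in vitro transcription/translation, full-length or DNA-binding domain only, were applied at about 100-200 nM and detected with fluorescent anti-GST. After masliner normalisation, the Universal PBM Analysis Suite scored each ungapped eight-base word together with its reverse complement by E-score.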

| Sequence | PBM E-score |
| --- | --- |
| CTAATCAA | 0.301 |
| TCGTCGAA | -0.161 |
| CAATATGA | 0.118 |
| GGTATTTA | 0.0824 |
| AATATAAT | 0.177 |
| AACTTGCG | -0.0652 |
| CTACACAG | -0.0209 |
| CCACATAG | -0.0996 |
| ACTAATCG | 0.355 |
| CTAATCAC | 0.248 |
| TATATAGA | 0.238 |
| GCAATATA | 0.185 |
| CGAAATGA | 0.19 |
| CCTAATAC | 0.113 |
| CTTATAAA | 0.154 |
| CGGTTCTC | -0.217 |
| GTCTGAAC | -0.16 |
| AATGCATG | 0.183 |
| CTTTTGTA | 0.205 |
| ATATTGAG | 0.266 |
| ACATAAGG | 0.194 |
| ATCGAGTC | 0.0696 |
| AGAGGAGC | -0.233 |
| CGTCTCTA | -0.21 |
| ATAATTTG | 0.208 |

| Sequence | PBM E-score |
| --- | --- |
| CTTATGTA | 0.361 |
| CTTACCAA | 0.286 |
| GATTATGA | 0.291 |
| ATATAAAA | 0.154 |
| CATCGTAA | 0.0929 |
| AATTACGA | 0.313 |
| TAATGGTA | -0.00375 |
| GAACTGGA | 0.158 |
| ATACATAT | 0.318 |
| AATTTCCG | 0.18 |
| AGGTATTG | 0.126 |
| CTAAGCAA | 0.076 |
| TAATAGTA | 0.228 |
| AGTATCAC | 0.0484 |
| ATAATCAA | 0.227 |
| AACCTAGG | -0.0368 |
| GCCTCCTA | -0.264 |
| AAATTAGT | 0.293 |
| ATTATTAA | 0.316 |
| ACCCACCC | 0.323 |
| ACAACCCG | -0.0389 |
| GCAGGAGC | -0.285 |
| ATACAAAA | 0.28 |
| GCTCTACC | -0.288 |
| ACTTCTTG | -0.0532 |

| Sequence | PBM E-score |
| --- | --- |
| AATATGAG | 0.0321 |
| AGTAATTG | 0.132 |
| CTCTAAAA | -0.125 |
| AAATATAC | 0.178 |
| CCGGAGTC | 0.014 |
| ATTAGGTG | 0.131 |
| CCCCGGGC | -0.282 |
| ATTACATG | 0.297 |
| AACAATTA | 0.295 |
| CACCACGG | -0.325 |
| ACAATACA | 0.144 |
| AAATATAA | 0.203 |
| CACGGAGG | -0.173 |
| CTTACATA | 0.358 |
| TGTAAACA | 0.0928 |
| TTAAGCAA | 0.0545 |
| AAACAATG | 0.196 |
| CTACAAAC | 0.043 |
| CATAGCAA | 0.111 |
| CAAGTCTA | -0.202 |
| GATTAGTA | 0.254 |
| CGTGCCGA | -0.115 |
| ATCGCTTA | 0.0758 |
| CCTTTGCA | -0.0748 |
| GGACCTAA | -0.0416 |

| Sequence | PBM E-score |
| --- | --- |
| AAATGTAG | 0.101 |
| AGCGTAAT | 0.13 |
| AAGTAATA | 0.247 |
| CTTAAACC | -0.192 |
| ACACGTAA | 0.3 |
| AGGTATCC | 0.0225 |
| CTATTAAA | 0.00048 |
| CGACGTAC | -0.00505 |
| TACGTAAA | 0.302 |
| CAGACAAC | 0.0843 |
| AATTACGG | 0.141 |
| TAAAGATA | 0.171 |
| ACCGCCGC | -0.101 |
| ACATCATA | 0.258 |
| CGATGCGC | 0.0485 |
| GGACATCA | 0.0421 |
| CCTCGCCC | 0.0221 |
| CACGAGAC | -0.11 |
| CGATTACG | 0.389 |
| ATAAAGTG | 0.149 |
| TAATACGA | 0.12 |
| AGAGCTTG | -0.0623 |
| AACAGACA | 0.32 |
| GACCGCCC | -0.161 |
| AGCGGCTG | -0.125 |

| Sequence | PBM E-score |
| --- | --- |
| ATACAAAT | 0.22 |
| GAATGATA | 0.291 |
| AACGATAG | 0.0137 |
| AAGCAATC | 0.165 |
| CAATGATA | 0.182 |
| TACTAATA | 0.193 |
| ATATAATA | 0.303 |
| GTGTGTCA | 0.0629 |
| AGTGGAAA | 0.0448 |
| GAACAAAC | 0.226 |
| GAGCTTTA | -0.0441 |
| AGATCTGA | 0.0167 |
| GATATTAA | 0.282 |
| AGGAATCA | 0.172 |
| CACATACA | 9e-05 |
| CATAATCA | 0.385 |
| TAAAGGGA | -0.115 |
| CCGATTAA | 0.117 |
| ACCTATTA | 0.267 |
| CTAATTTA | 0.158 |
| ATCAATTA | 0.317 |
| CTTATCAC | 0.0488 |
| GTATCCAC | -0.00124 |
| AGTCGAGG | -0.168 |
| ATTGAATA | 0.277 |

| Sequence | PBM E-score |
| --- | --- |
| CGATTACC | 0.143 |
| TCCCTTAA | -0.186 |
| AATCAACA | 0.348 |
| CTTGCTTA | 0.229 |
| ATTATGCA | 0.118 |
| ATTATTTC | 0.3 |
| AATAATTG | 0.0887 |
| AACAATTC | 0.111 |
| AATGGCTC | 0.0552 |
| GCCTAAGC | -0.181 |
| AAATAATG | 0.21 |
| CCATAAAA | 0.0525 |
| GAAATATA | 0.287 |
| GTAGTAAA | 0.149 |
| AATGTAAC | 0.117 |
| CGGACGAA | 0.15 |
| ACACGTTG | -0.238 |
| CAATATTG | 0.205 |
| AAAAGAAT | 0.257 |
| TATAAGCA | 0.256 |
| ATGAATGC | 0.167 |
| AGGCGGCG | -0.0941 |
| ATTTCTCA | 0.0803 |
| GTAGATAC | 0.0747 |
| AATATATA | 0.18 |

| Sequence | PBM E-score |
| --- | --- |
| AGTATGTG | 0.14 |
| GGGATTAC | 0.264 |
| CACGAAGA | 0.132 |
| AACCGTGA | -0.0786 |
| AAATCCAA | 0.117 |
| CAACATAA | 0.286 |
| ATGATGAA | 0.258 |
| ACTATTAC | 0.224 |
| AATTATCC | 0.133 |
| AATATCGG | 0.179 |
| GACCGGAA | -0.0318 |
| AAACCGCC | 0.0261 |
| CGACTTGA | -0.0696 |
| AATATTTA | 0.217 |
| ACTTACTA | 0.108 |
| GGGACCAC | -0.174 |
| ATGCATTA | 0.341 |
| TACTCCTA | 0.066 |
| AGATTACA | 0.286 |
| CTGCTTTA | 0.278 |
| ACCCTCAT | -0.136 |
| CCTAACCC | -0.302 |
| ACCTACGT | 0.0549 |
| CTCCCCAA | -0.00166 |
| ACAATTAT | 0.205 |

| Sequence | PBM E-score |
| --- | --- |
| CACAGCAG | 0.0514 |
| CAGATGAG | 0.0638 |
| CGAGTAGA | -0.139 |
| CGTAAGGC | -0.0166 |
| TCATATAA | 0.197 |
| AGTATTCA | 0.165 |
| CTAATACA | 0.161 |
| GATTAATC | 0.145 |
| GATACTGA | 0.124 |
| ATAGTTTA | 0.0429 |
| CGGACCCC | -0.295 |
| TACGTATA | 0.167 |
| ATACTTCA | 0.129 |
| ATATGATA | 0.314 |
| ACCTAATC | 0.311 |
| ATGCGCAA | 0.128 |
| TACCCATA | 0.0256 |
| AGACCTTC | -0.134 |
| ACCCATTG | -0.0482 |
| CAATTCCC | 0.112 |
| ATTATCTA | 0.315 |
| ACCACCTG | -0.0268 |
| CGGAAATA | 0.33 |
| ACGCTAAC | 0.0232 |
| CGATTACA | 0.177 |

| Sequence | PBM E-score |
| --- | --- |
| CAAATGGA | -0.0888 |
| CGGGGCAC | -0.242 |
| CCTACCAC | -0.224 |
| ATCGATTA | 0.248 |
| GTTATCAA | 0.0472 |
| CACACACG | -0.0573 |
| GCAAAAGC | -0.0287 |
| GTATAACA | 0.126 |
| AAAACTAA | 0.275 |
| AAGTATAA | 0.216 |
| ACCAAGCC | -0.172 |
| AATCTCCG | 0.0667 |
| ATAACGCC | 0.0372 |
| CTAAATCA | 0.00062 |
| AGTAATCG | 0.262 |
| CTAATAAA | 0.164 |
| AAATGAGA | 0.128 |
| GATGACAA | 0.27 |
| CATGTTGC | -0.00801 |
